# This excerpt belongs to a sample that is enriched for hits.
# SF1 inhibitor = inhibitors of human nuclear receptor SF-1 | Q13285 | CHO-K1 Gal4-SF-1 LBD luciferase reporter | inhibition, % at 10 µM | actives 0.55% (n = 65,000) | AID 525;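 active = inhibition above the mean inhibition of all tested compounds plus 3 SD, cut at about 48% in these data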;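 also: 0% = SF-1 transfected cells with DMSO and 100% = mock-transfected cells lacking SF-1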
# Target sequence (Q13285 whole entry, looked up, the tested form may be a part): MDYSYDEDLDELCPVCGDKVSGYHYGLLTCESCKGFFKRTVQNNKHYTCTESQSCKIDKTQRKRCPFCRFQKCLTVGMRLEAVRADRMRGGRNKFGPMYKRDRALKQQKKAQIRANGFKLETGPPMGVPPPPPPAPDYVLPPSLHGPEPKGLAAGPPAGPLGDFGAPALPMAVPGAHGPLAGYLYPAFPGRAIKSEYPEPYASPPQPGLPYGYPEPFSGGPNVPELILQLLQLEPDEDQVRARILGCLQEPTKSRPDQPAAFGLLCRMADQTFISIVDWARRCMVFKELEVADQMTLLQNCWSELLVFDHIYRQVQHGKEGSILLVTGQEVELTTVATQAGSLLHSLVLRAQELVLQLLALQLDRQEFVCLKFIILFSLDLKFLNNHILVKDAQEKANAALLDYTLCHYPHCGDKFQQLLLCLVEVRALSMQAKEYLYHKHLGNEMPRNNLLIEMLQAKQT
# * marks the source's active call; other numbers are inactive results.
SMILES,SF1 inhibitor
Cc1ccc(-n2ncc3c(N4CCCC4)ncnc32)c(C)c1,-66
O=C(CCCc1cccs1)Nc1nc2c(s1)CCCC2,-73
COC(=O)c1c(C)[nH]c(C(C)=O)c1C,-16
Cc1c(C(=O)O)sc(=S)n1CCOc1ccccc1,16
Cn1c(CSc2nc3ccccc3s2)nc2ccccc21,-71
O=C(Nc1nnc(C2CCCCC2)s1)c1ccco1,-70
O=C(CCN1CCN(c2ccccc2)CC1)Nc1nccs1,8
CC(=O)C1=C(c2ccccc2)NC(=O)NC1c1ccccc1OCC#N (stereo unspecified),6
COc1ccc2c(c1)CCc1c(C(=O)NC3CCCCC3)noc1-2,-54
COc1ccc(C(NC(C)=O)c2ccc3cccnc3c2O)c(OC)c1 (stereo unspecified),82*
COc1cc(C(=O)Nc2ccc(N(C)C)cc2)cc(OC)c1OC,-62
Cn1nc(CC(=O)Nc2ccc(N3CCN(C(=O)OC(C)(C)C)CC3)cc2)c2ccccc2c1=O,63*
Cc1occc1C(=O)Nc1ccc2c(c1)CCC2,-75
O=C(C1CCCN(S(=O)(=O)c2ccccc2)C1)N1CCCc2ccccc21 (stereo unspecified),5
CCOc1ccc(-c2cc(CCCC(=O)Nc3cc(OC)ccc3OC)no2)cc1,57*
O=S(=O)(NC1CCCCC1)c1cccc(-c2nnc(-c3ccccc3)o2)c1,8
O=C(CCn1nc(-c2ccccc2)c2ccccc2c1=O)NCC1CCCO1 (stereo unspecified),-1
Cc1noc(C(=O)Nc2ccc3c(c2)OCO3)c1Cl,-61
COc1cc(NS(=O)(=O)c2ccc(C)cc2C)cc(OC)c1OC,62*
CCOC(=O)c1cnn(-c2nc(SC)nc3sc4c(c23)CCC4)c1N,-3
CCCCOC(=O)C(C)c1c(C)[nH]c(=S)[nH]c1=O (stereo unspecified),-5
Cn1cccc1CNC(=O)Nc1ccc(Cl)c(Cl)c1,-66
COc1ccccc1NC(=O)CSc1nnc(-c2ccc(C)cc2)o1,-57
COc1ccccc1NC(=O)N1CCN(c2ccccn2)CC1,13
Cc1ccc2oc(=O)c3cnn(CC(=O)NCCC(C)C)c3c2c1,14
SMILES,SF1 inhibitor
COc1ccc(CC(=O)Nc2cccc(-c3nnc(-c4cccc(C)c4)o3)c2)cc1OC,93*
COc1cccc(NC(=O)COc2ccccc2C(N)=O)c1,-62
COc1ccc(CCNC(=O)c2nonc2N)cc1OC,1
CCOC(=O)c1sc(NC(=O)c2ccc3ncsc3c2)nc1C,-76
COc1ccc(N2CC(C(=O)Nc3ccc(N4CCOCC4)cc3)CC2=O)cc1 (stereo unspecified),3
COc1cc(NC(=O)N[C@H](C(=O)O)C(C)C)cc(OC)c1,-17
O=C(COC(=O)CSCC(=O)N1CCCCC1)Nc1ccc(Cl)cc1,5
O=C(NCCN1CCCC1)c1ccc2c(=O)n(CCc3ccccc3)c(=O)[nH]c2c1,3
CCC(=O)Nc1cccc(-c2nc3ccccc3c(=O)o2)c1,22
COc1ccc(-c2cc3nc4n(c(=O)c3s2)CCOC4)cc1,56*
CCOC(=O)c1c(C)[nH]c(C)c1C(=O)COC(=O)CCOc1ccccc1OC,-2
CC1=C(C(=O)Nc2ccccn2)C(c2cccnc2)n2nnnc2N1 (stereo unspecified),-9
Oc1ccc(-c2nnc(SCC3CCCCC3)o2)cc1,-64
CC(C)Cn1c(N)c(C(=O)CSc2ccc3c(c2)OCCO3)c(=O)n(C)c1=O,69*
O=C(CNC(=O)c1ccccc1C(=O)O)c1ccccc1,-56
CC1(C)CC(=O)C2=C(C1)Nc1ccccc1N=C2,-58
Cc1ccc2oc(=O)c3cnn(CC(=O)NCCCOC(C)C)c3c2c1,-4
Cc1nn(-c2ccccc2)c2sc(C(=O)N(CC(=O)NC(C)(C)C)Cc3ccco3)cc12,-7
O=C(CSc1nnnn1-c1ccccc1)Nc1nsc(-c2ccc(Cl)cc2)n1,88*
COC(=O)c1ccc(NC(=O)c2ccc3c(c2)OCO3)cc1,-53
c1ccc(Nc2nc3ccccc3[nH]2)nc1,-55
Cc1c(NC(=O)c2cc(=O)[nH]c(=O)[nH]2)c(=O)n(-c2ccccc2)n1C,-3
COC(=O)c1ccc(Oc2cc(C)nc(-n3nc(C)cc3C)n2)cc1,51*
Cc1occc1C(=O)N1CCN(c2ccc(Cl)c(Cl)c2)CC1,56*
O=C1c2ccccc2C(=O)C1c1nccc2ccccc12,60*
SMILES,SF1 inhibitor
O=C(Nc1cccc(-c2nc3cc(Cl)ccc3o2)c1)C1CCCO1 (stereo unspecified),-81
CN(C)S(=O)(=O)c1ccc(NC(=O)c2ccccn2)cc1,-74
CCOC(=O)NCCc1ccc(OC)cc1,5
CN(CC1CCCO1)S(=O)(=O)c1ccc(C(=O)Nc2nc(-c3ccccn3)cs2)cc1 (stereo unspecified),70*
CN(C1CCS(=O)(=O)C1)S(=O)(=O)c1ccc(C2CCCCC2)cc1 (stereo unspecified),6
Cc1ccc(Cl)cc1NC(=O)CSc1nnc(C)n1-c1ccccc1,16
O=c1[nH]c2ccc(Br)cc2c(-c2ccccc2)c1CN1CCOCC1,10
O=C(CN(CC1CCCO1)C(=O)CCC(=O)Nc1ccccn1)NCC1CCCO1 (stereo unspecified),0
O=C(Nc1nsc(-c2ccccc2)n1)c1cccs1,-77
CS(=O)(=O)N1CCC(C(=O)NCc2ccco2)CC1,10
COc1ccc(C)cc1NC(=O)NC1CCN(Cc2ccccc2)CC1,-1
CCc1ccc(C(=O)NCc2cccs2)s1,-70
Cc1ccnc(NC(=O)CCCOc2cc(=O)n(C)c3ccccc23)c1,59*
COCCn1c(C)cc(C(=O)CN2C(=O)NC3(CCCCCCC3)C2=O)c1C,-43
CCN(CC)S(=O)(=O)c1cc(C(=O)Nc2ccc(Cl)cn2)ccc1C,-61
O=C(Nc1ccc2c(c1)OCO2)c1cccs1,-61
CS(=O)(=O)N1CCN(c2nc(-c3ccc(F)cc3)cs2)CC1,-24
O=C(c1cccs1)N1CCn2c1nc1ccccc12,-53
O=C1c2ccccc2C(=O)N1CCCn1nnc(-c2ccc(N3CCOCC3)cc2)n1,-3
CCOC(=O)c1ccccc1NC(=O)c1ccc(NS(C)(=O)=O)cc1,-3
COc1cc(C2NC(=O)NC(O)(C(F)(F)F)C2C(C)=O)cc(OC)c1OC (stereo unspecified),-11
COc1ccc(CCNc2oc(COc3ccccc3)nc2C#N)cc1,-5
Cc1ccc(-c2csc(N3CCC(NS(=O)(=O)c4ccc5c(c4)OCCO5)CC3)n2)cc1,53*
C/C(NCc1cccnc1)=C(\C#N)C(=O)NCc1ccccc1,5
O=C(Nc1ccc(N2CCOCC2)cc1)c1cnsn1,69*
SMILES,SF1 inhibitor
CCOc1ccccc1-c1nc(-c2ccc(C)nc2OC)no1,-58
COc1ccccc1-c1cn(S(=O)(=O)c2ccc(F)cc2)nc1N,9
CCOc1ccc(NC(=O)c2ccccc2OC)cc1,-73
O=C(Cc1ccc(Cl)cc1)Nc1ccc(N2CCN(C(=O)c3ccco3)CC2)cc1,10
CC(C)CCNC(=O)NC(=O)COc1ccccc1C#N,-8
COc1c(C)cccc1C(=O)Nc1ccc(CN2CCOCC2)cc1,-62

# Bioassay records deposited in PubChem BioAssay by The Scripps Research Institute Molecular Screening Center.
